PubChem BioAssay AID504332 (National Center for Advancing Translational Sciences (NCATS), 2011)
The campaign covered roughly 350,000 compounds. About 31,000 (8.9%) were called active. Not shown: some 15% with an inconclusive outcome. The entries come from a sample that favours actives as a whole. Values without a mark were called inactive. Calls follow the shape of the dose curve; as a rule, active = well fitted inhibition curve with a large enough effect; inconclusive = small, poorly fitted or top-dose-only effect; inactive = no such curve, though single readings can be large or run the other way.

The molecules below were run against Histone-lysine N-methyltransferase EHMT2 (Homo sapiens) (UniProt Q96KQ7) (assay: qHTS Assay for Inhibitors of Histone Lysine Methyltransferase G9a). Settings: G9a H3K9 monomethylation, AlphaScreen, 2 h; series mostly up to 59 µM; activity, negative = inhibition: at the top concentration.
In short: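 AlphaScreen detection with an anti-monomethyl H3K9 antibody quantified product after a 2 h room-temperature reaction containing 500 nM biotinylated H3K9 peptide, 20 µM SAM and 20 nM enzyme, which had been preincubated 15 min with compound.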
% is scaled to controls: 0 for no effect and ±100 for the full control effect; potency is read from the fitted curve at half-maximal effect.
Also: nearly all actives have a fitted effect of over 75% in size.

Histone-lysine N-methyltransferase EHMT2 (Homo sapiens), sequence (Q96KQ7 913-1193 limits assumed): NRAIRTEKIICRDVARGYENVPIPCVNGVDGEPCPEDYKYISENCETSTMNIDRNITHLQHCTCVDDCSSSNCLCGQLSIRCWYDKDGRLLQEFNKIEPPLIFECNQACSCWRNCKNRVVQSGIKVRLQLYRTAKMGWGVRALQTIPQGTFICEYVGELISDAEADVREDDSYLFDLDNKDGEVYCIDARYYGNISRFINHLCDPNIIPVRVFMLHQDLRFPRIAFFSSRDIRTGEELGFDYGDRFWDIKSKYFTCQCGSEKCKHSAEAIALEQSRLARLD

Row | SMILES | activity, negative = inhibition | Potency
1 | COc1ccc(Cl)cc1NC(=O)COc1ccc2c(c1)OCO2 | 6.56% [at 12.7 µM] | –
2 | COc1ccc(CCNC(=S)N2CCN(S(=O)(=O)c3ccc(F)cc3)CC2)cc1 | -16.1% [at 0.501 µM] | –
3 | CC(=O)O[C@H]1CC[C@@]2(C)[C@@H](CC[C@@H]3[C@@H]2CC[C@]2(C)[C@@H](C(C)(C)O)C[C@@H]32)C1 | -7.36% [at 2.33 µM] | –
4 | O=C(CSc1nnc(-c2cccnc2)n1Cc1ccco1)c1ccc(Cl)cc1 | -8.68% | –
5 | CCC(=O)N1CCc2cc(S(=O)(=O)NC(Cc3ccccc3)C(=O)NCc3ccc(C)cc3)ccc21 (centres undefined) | 1.8% | –
6 | CCOC(=O)c1ccccc1NC(=O)c1sc2nc(-c3ccc(F)cc3)cn2c1C | 0.0457% | –
7 | O=C(CSc1nnc(N2CCOCC2)n1-c1cccc(F)c1)N1CCN(c2ccccn2)CC1 | -9.34% [at 12.7 µM] | –
8 | Nc1ccc(-c2nnc(-c3ccccc3)o2)cc1 | 25.3% [at 102 µM] | –
9 | Cc1cccc(N2CCN(Cc3c(C)n(C)n(-c4ccccc4)c3=O)CC2)c1C | 11.6% [at 12.7 µM] | –
10 | Cc1ccc(Nc2ccc(C(N)=O)cc2[N+](=O)[O-])cc1 | 25% | –
11 | N#Cc1ccc(OCC(=O)NC(=O)NC2CCS(=O)(=O)C2)cc1 (centres undefined) | -2.17% [at 12.7 µM] | –
12 | CC(C)c1ccc(NC(=O)Cn2c3ncccc3c(=O)n2-c2ccccc2)cc1 | 7.51% | –
13 | CC(=O)c1ccc(N2CCN(C(=O)c3ccc(Cl)c(S(=O)(=O)NC4CC4)c3)CC2)c(F)c1 | -35.2% [at 102 µM] | –
14 | COC(=O)c1ccc(COC(=O)CNC(=O)c2cccc(OC)c2)o1 | 9.25% | –
15 | Clc1ccc(CSc2nncn3c2cc2occc23)cc1 | – | 12.6 µM (active)
16 | CC1(C)Cc2c(C#N)c(SCc3nc4ccccc4[nH]3)nc(N3CCOCC3)c2CO1 | – | 39.8 µM (active)
17 | COc1ccc(S(=O)(=O)N2CCN(C(C)C(=O)Nc3ccc(C(C)C)cc3)CC2)cc1 (centres undefined) | -8.74% | –
18 | CN(C)NC(=O)C(NC(=O)c1ccc(N)cc1)C12CC3CC(CC(C3)C1)C2 (centres undefined) | – | 44.7 µM (active)
19 | CCOc1ccc(-c2cc3c(=O)n(CC(=O)NCc4ccc(OC)cc4)ccn3n2)cc1 | 0.34% [at 12.7 µM] | –
20 | CC1CN(CCOc2ccccc2[N+](=O)[O-])CC(C)O1 (centres undefined) | – | 10 µM (active)

Row | SMILES | activity, negative = inhibition | Potency
21 | COc1ccc(N=Cc2c(O)[nH]c3ccccc23)cc1OC | – | 50.1 µM (active)
22 | CCOc1cc(/C=N/NC(=O)CN2CCCCC2)ccc1O | 21.9% [at 102 µM] | –
23 | O=S(=O)(NCCCCCCNS(=O)(=O)c1c(F)cccc1F)c1ccc2c(c1)OCCO2 | 21.9% [at 2.33 µM] | –
24 | CCOc1ccc(S(=O)(=O)NCCC(=O)N2CCCCCCC2)cc1 | -25.4% [at 102 µM] | –
25 | CC(C)(C)OC(=O)N1CCC(c2c(C(=O)NCc3ccccn3)cnn2-c2ccc(F)cc2)CC1 | 51.9% | –
26 | CN1CCN(C2(CNC(=O)COc3ccc(C(C)(C)C)cc3)CCCCC2)CC1 | 8.13% | –
27 | CCOc1ccc(N2CC(c3nc4ccccc4n3CCOc3ccc(OC)cc3)CC2=O)cc1 (centres undefined) | -48.9% | –
28 | CN1C/C(=C/c2cccs2)C(=O)/C(=C\c2cccs2)C1 | 1.72% [at 12.7 µM] | –
29 | COc1ccc(-c2cc(C(F)(F)F)n3nc(-c4ccccc4)cc3n2)cc1OC | 33.6% | –
30 | CCOC(=O)C(=O)C1C(=O)Nc2ccccc21 (centres undefined) | -47.2% [at 2.33 µM] | –
31 | Cc1ccc(C2=NN(C(=O)CSc3nc(N)cc(N)n3)C(c3ccco3)C2)cc1 (centres undefined) | – | 50.1 µM (active)
32 | Cc1cc(C)c2nc(-c3ccco3)cc(C(=O)O)c2c1 | – | 10 µM (active)
33 | CCN(CC(=O)NCc1cccs1)C(=O)/C=C/c1ccc(C)cc1 | 9.99% [at 12.7 µM] | –
34 | CC(C)(C)c1ccc(S(=O)(=O)N2CCN(C(=O)c3cc(-c4ccc(Br)cc4)n[nH]3)CC2)cc1 | 25.6% | –
35 | CCOc1ccc(C(CC(=O)O)NC(=O)Cc2ccccc2)cc1OC (centres undefined) | -10.4% [at 102 µM] | –
36 | S=C(NCc1ccco1)Nc1ccc2c(c1)OCCO2 | – | 44.7 µM (active)
37 | COc1cc(OC)c(N(C)C(=O)c2cc3c(=O)oc4ccccc4c3s2)cc1Cl | 3.37% | –
38 | CNC(=O)C(=O)N/N=C/c1ccccn1 | -131% [at 12.7 µM] | –
39 | COc1ccc(/C=C/c2nc(C#N)c(NCc3ccc(F)cc3)o2)cc1OC | -37.4% | –
40 | Cc1ccc(N2C(=O)C3C4C=CC(CC4)C3C2=O)cc1Br (centres undefined) | -6.84% [at 0.501 µM] | –

Row | SMILES | activity, negative = inhibition | Potency
41 | Cc1ccc(S(=O)(=O)N2CCC(C(=O)NCC3CCCO3)CC2)cc1 (centres undefined) | 5.26% | –
42 | CCOC(=O)C1=C(c2ccc(OC)cc2)C(=O)c2ccccc2C1=O | – | 31.6 µM (active)
43 | O=C(O)CS/C(=C\c1ccc(F)cc1)c1nc2ccccc2s1 | -4.8% [at 102 µM] | –
44 | CC(=O)Nc1ccc(/C=C/C(=O)c2ccccc2)cc1 | -1.87% [at 2.33 µM] | –
45 | COc1cccc(C(=O)NC(=O)Nc2ccc(-c3cc(C(F)(F)F)nn3-c3ccccc3)cc2)c1 | 11.4% | –
46 | CCOC(=O)c1c(C)oc2nc(C)nc(N3CCN(c4ccc(OC)cc4)CC3)c12 | – | 12.6 µM (active)
47 | CCC1(c2ccccc2)NC(=O)N(CC(=O)Nc2ccccc2C(=O)NC2CCCC2)C1=O (centres undefined) | 20.5% [at 0.501 µM] | –
48 | CC/C(O)=N\S(=O)(=O)c1ccc(N=NN(C)C)cc1 | -8.72% | –
49 | COC(=O)C(C)C1Sc2ccccc2NC1=O (centres undefined) | 14.7% [at 12.7 µM] | –
50 | O=C(NCc1cccnc1)C(=O)Nc1nc(-c2ccccc2)cs1 | -6.58% | –
51 | O=C(c1ccc2c(c1)N(Cc1ccccc1)C(=O)c1ccccc1S2(=O)=O)N1CCC(Cc2ccccc2)CC1 | -0.698% | –
52 | O=C(Nc1ccccc1[N+](=O)[O-])C1C(c2ccccc2)=C1c1ccccc1 | 24.3% [at 0.501 µM] | –
53 | CC(/C=N/NC(=O)c1ccncc1)=C\c1ccco1 | 2.74% | –
54 | Brc1ccc(-c2nn[nH]n2)cc1 | 9.86% [at 102 µM] | –
55 | O=C(NCCCN1CCCC1=O)c1cccc(S(=O)(=O)NCc2ccccc2)c1 | -27% [at 102 µM] | –
56 | CN(C)S(=O)(=O)c1ccc(C(=O)NCC2(N3CCOCC3)CCCCC2)cc1 | 0.405% [at 2.33 µM] | –
57 | Fc1ccc(-c2ccc(-c3nn4c(-c5ccco5)nnc4s3)o2)cc1 | – | 15.8 µM (active)
58 | O=C1N/C(=N\N=C\c2ccco2)SC1Cc1ccc(F)cc1 (centres undefined) | 14.4% [at 102 µM] | –
59 | COCCCNc1nc2c(-c3cccc(C)c3)nnn2c2ccc(Cl)cc12 | 3.35% [at 0.501 µM] | –
